# Source: PubChem BioAssay (NCI)
# About 79,000 compounds went through this panel and 15% of them were active in at least one assay; those are over-represented in the sample as a whole. Values without a mark were called inactive. Calls of active or inactive are those of the source. No stated cut-off is given here; in the data, active means growth inhibition above about 70%; inactive means the rest.
# Experiments:
# [1] = NCI Yeast Anticancer Drug Screen. Data for the rad52 strain (AID 147);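 further: 0% = growth of vehicle-treated control cultures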; conditions: S. cerevisiae rad52 mutant growth inhibition, stronger effect = higher value
# How it was run: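 Genetically altered yeast (DNA damage repair defect) treated with compound; inhibition calculated relative to vehicle.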
# [2] = NCI Yeast Anticancer Drug Screen. Data for the wt1 strain (AID 149);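 further: 0% = growth of vehicle-treated wt1 cultures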; conditions: S. cerevisiae wt1 strain (SPY 50644) growth inhibition, stronger effect = higher value
# How it was run: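 Each compound is tested on wt1 yeast and the loss of growth versus vehicle gives the inhibition value.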
# [3] = NCI Yeast Anticancer Drug Screen. Data for the rad50EPP+ strain (AID 151);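 further: 0% = growth of vehicle-treated control cultures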; conditions: S. cerevisiae rad50 mutant strain, stronger effect = higher value
# How it was run: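 Strain rad50EPP+; compound exposure; % growth inhibition vs vehicle.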
# [4] = NCI Yeast Anticancer Drug Screen. Data for the mgt1 strain (AID 153); conditions: S. cerevisiae mgt1 mutant growth inhibition, stronger effect = higher value
# How it was run: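 Read-out: yeast growth inhibition vs vehicle control. Strain mgt1, drawn from a panel altered in DNA damage repair or cell cycle control.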
# [5] = NCI Yeast Anticancer Drug Screen. Data for the rad50 strain (AID 155);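 further: 0% = growth of vehicle-only cultures of the same strain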; conditions: S. cerevisiae rad50 strain growth inhibition, stronger effect = higher value
# How it was run: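 Vehicle-treated cultures provide the reference for the growth inhibition reported for compound-exposed, repair-deficient yeast.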
# [6] = NCI Yeast Anticancer Drug Screen. Data for the mec2-1 strain (AID 157); conditions: S. cerevisiae mec2-1 strain, stronger effect = higher value
# How it was run: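 Cells of the genetically defined mec2-1 yeast strain are incubated with test compound. Inhibition of growth is calculated against vehicle-treated controls.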
# [7] = NCI Yeast Anticancer Drug Screen. Data for the rad14 strain (AID 159);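 further: 0% = growth of vehicle-treated control cultures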; conditions: S. cerevisiae rad14 strain growth inhibition, stronger effect = higher value
# How it was run: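 Inhibition of growth is reported for a repair-deficient yeast mutant following compound treatment, calculated relative to cultures that received vehicle.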
# [8] = NCI Yeast Anticancer Drug Screen. Data for the sgs1 mgt1 strain (AID 161);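 further: 0% = growth of cultures given vehicle only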; conditions: S. cerevisiae sgs1 mgt1 strain, stronger effect = higher value
# How it was run: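 Test agents were incubated with a DNA-repair-mutant yeast strain. Growth was then read and compared against vehicle-treated controls.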
# [9] = NCI Yeast Anticancer Drug Screen. Data for the CLN2oe strain (AID 163);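 further: 0% = growth of vehicle-only control cultures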; conditions: S. cerevisiae CLN2oe strain, stronger effect = higher value
# How it was run: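 Strain altered in cell-cycle control, incubated with compound; growth compared to solvent-treated controls.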
# [10] = NCI Yeast Anticancer Drug Screen. Data for the cln2 rad14 strain (AID 165);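 further: 0% = growth equal to vehicle treated cultures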; conditions: S. cerevisiae cln2 rad14 strain, stronger effect = higher value
# How it was run: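 The screen exposed genetically defined yeast (cln2 rad14) to test compounds and scored growth inhibition relative to vehicle-treated controls.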
# [11] = NCI Yeast Anticancer Drug Screen. Data for the bub3 strain (AID 167); conditions: S. cerevisiae bub3 mutant strain, stronger effect = higher value
# How it was run: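 Mutant yeast screening strain plus compound; vehicle-treated cultures serve as the 0% inhibition reference.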
# [12] = NCI Yeast Anticancer Drug Screen. Data for the wt2 strain (AID 169); conditions: S. cerevisiae wt2 strain growth inhibition, stronger effect = higher value
# How it was run: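 Steps: yeast strain treated with compound; growth recorded; inhibition calculated relative to cultures given vehicle alone.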
# [13] = NCI Yeast Anticancer Drug Screen. Data for the mlh1 strain (AID 171);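 further: 0% = growth of vehicle-treated control cultures of the same strain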; conditions: S. cerevisiae mlh1 strain growth inhibition, stronger effect = higher value
# How it was run: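 Yeast screen: mutant strain plus compound, growth scored against vehicle control wells.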
# [14] = NCI Yeast Anticancer Drug Screen. Data for the sgs1 strain (AID 173);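 further: 0% = growth of vehicle-only control cultures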; conditions: S. cerevisiae sgs1 mutant, stronger effect = higher value
# How it was run: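 Inhibition of yeast growth served as the measure. The mutant strain was treated with each compound, and growth was normalised to cultures receiving vehicle alone.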
# [15] = NCI Yeast Anticancer Drug Screen. Data for the mlh1 rad18 strain (AID 175); conditions: S. cerevisiae mlh1 rad18 strain growth inhibition, stronger effect = higher value
# How it was run: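 Compound-treated yeast growth, normalised to vehicle controls. Strain bears defined DNA repair mutations.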
# [16] = NCI Yeast Anticancer Drug Screen. Data for the rad18 strain (AID 177); conditions: S. cerevisiae rad18 mutant growth inhibition, stronger effect = higher value
# How it was run: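 Inhibition values reflect reduced yeast growth compared with vehicle-treated controls, using a strain engineered with a DNA damage repair defect.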
# [17] = at 5.0 µM (retest, dose inferred, filed as 0.5)
# [18] = at 50.0 µM (retest, dose inferred, filed as 5.0)
smiles,measurement,setting,value
CN(C)c1ccc(C2CC(C)(O)Oc3cc4c(cc32)OCO4)cc1 (stereo not drawn),growth inhibition,[1]; at 1.2 µM,-1%
same,growth inhibition,[1]; at 3.7 µM,-1%
same,growth inhibition,[1]; at 11.0 µM,10%
same,growth inhibition,[1]; at 33.0 µM,28%
same,growth inhibition,[1]; at 100.0 µM,70% (active)
same,growth inhibition,[2]; at 1.2 µM,0%
same,growth inhibition,[2]; at 3.7 µM,5%
same,growth inhibition,[2]; at 11.0 µM,1%
same,growth inhibition,[2]; at 33.0 µM,1%
same,growth inhibition,[2]; at 100.0 µM,7%
same,growth inhibition,[3]; at 1.2 µM,2%
same,growth inhibition,[3]; at 3.7 µM,4%
same,growth inhibition,[3]; at 11.0 µM,20%
same,growth inhibition,[3]; at 33.0 µM,36%
same,growth inhibition,[3]; at 100.0 µM,59%
same,growth inhibition,[4]; at 1.2 µM,-2%
same,growth inhibition,[4]; at 3.7 µM,-3%
same,growth inhibition,[4]; at 11.0 µM,0%
same,growth inhibition,[4]; at 33.0 µM,4%
same,growth inhibition,[4]; at 100.0 µM,48%
same,growth inhibition,[5]; at 1.2 µM,-1%
same,growth inhibition,[5]; at 3.7 µM,-2%
same,growth inhibition,[5]; [17],10%
same,growth inhibition,[5]; at 11.0 µM,5%
same,growth inhibition,[5]; at 33.0 µM,12%
same,growth inhibition,[5]; [18],77% (active)
same,growth inhibition,[5]; at 50.0 µM,24.6%
same,growth inhibition,[5]; at 100.0 µM,40%
same,growth inhibition,[6]; at 1.2 µM,-6%
same,growth inhibition,[6]; at 3.7 µM,0%
same,growth inhibition,[6]; [17],-20%
same,growth inhibition,[6]; at 11.0 µM,2%
same,growth inhibition,[6]; at 33.0 µM,4%
same,growth inhibition,[6]; [18],12%
same,growth inhibition,[6]; at 50.0 µM,14.3%
same,growth inhibition,[6]; at 100.0 µM,29%
same,growth inhibition,[7]; at 1.2 µM,-1%
same,growth inhibition,[7]; at 3.7 µM,1%
same,growth inhibition,[7]; at 11.0 µM,9%
same,growth inhibition,[7]; at 33.0 µM,27%
same,growth inhibition,[7]; at 100.0 µM,58%
same,growth inhibition,[8]; [17],2%
same,growth inhibition,[8]; [18],83% (active)
same,growth inhibition,[8]; at 50.0 µM,34.7%
same,growth inhibition,[9]; at 1.2 µM,-5%
same,growth inhibition,[9]; at 3.7 µM,-16%
same,growth inhibition,[9]; at 11.0 µM,4%
same,growth inhibition,[9]; at 33.0 µM,-3%
same,growth inhibition,[9]; at 100.0 µM,16%
same,growth inhibition,[10]; [17],1%
same,growth inhibition,[10]; [18],37%
same,growth inhibition,[10]; at 50.0 µM,21.3%
same,growth inhibition,[11]; at 1.2 µM,-5%
same,growth inhibition,[11]; at 3.7 µM,-3%
same,growth inhibition,[11]; [17],18%
same,growth inhibition,[11]; at 11.0 µM,3%
same,growth inhibition,[11]; at 33.0 µM,10%
same,growth inhibition,[11]; [18],79% (active)
same,growth inhibition,[11]; at 50.0 µM,27.9%
same,growth inhibition,[11]; at 100.0 µM,16%
same,growth inhibition,[12]; at 1.2 µM,-1%
same,growth inhibition,[12]; at 3.7 µM,-2%
same,growth inhibition,[12]; at 11.0 µM,-1%
same,growth inhibition,[12]; at 33.0 µM,7%
same,growth inhibition,[12]; at 100.0 µM,46%
same,growth inhibition,[13]; at 1.2 µM,-3%
same,growth inhibition,[13]; at 3.7 µM,0%
same,growth inhibition,[13]; at 11.0 µM,2%
same,growth inhibition,[13]; at 33.0 µM,11%
same,growth inhibition,[13]; at 100.0 µM,41%
same,growth inhibition,[14]; at 1.2 µM,-1%
same,growth inhibition,[14]; at 3.7 µM,7%
same,growth inhibition,[14]; at 11.0 µM,23%
same,growth inhibition,[14]; at 33.0 µM,55%
same,growth inhibition,[14]; at 100.0 µM,87% (active)
same,growth inhibition,[15]; [17],23%
same,growth inhibition,[15]; [18],93% (active)
same,growth inhibition,[15]; at 50.0 µM,43.5%
same,growth inhibition,[16]; at 1.2 µM,24%
same,growth inhibition,[16]; at 3.7 µM,57%
same,growth inhibition,[16]; at 11.0 µM,89% (active)
same,growth inhibition,[16]; at 33.0 µM,92% (active)
same,growth inhibition,[16]; at 100.0 µM,95% (active)
